Source: PubChem BioAssay (NCATS)
Results filed as inconclusive are left out. Entries that show only a call come without a potency. Activity calls are given as the source filed them. Calls come from the whole dose curve; as a rule, active = well fitted curve in the direction sought with a large enough effect; inconclusive = small, poorly fitted or top-dose-only effect, or another doubt; inactive = no such curve, though single readings can be large; an effect the other way counts as inactive or inconclusive.

Key:
[1] = Cell Viability - LYMP2-007 (AID 979); conditions: LYMP2-007 lymphoblastoid cell viability; series mostly up to 92.2 µM;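 note: cells exposed to compound for 24 h before reading; nearly all actives have a fitted effect of over 60% in size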; note: potency is the fitted concentration of half-maximal effect
Outline: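 Human lymphoblastoid cells (2500/well) were plated in complete medium, incubated 5 hr at 37 C, then exposed to compounds for 24 hr at 37 C. Intracellular ATP was read by CellTiter-Glo luminescence after 30 min at room temperature; AC50 from Hill fits.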

[2] = Cell Viability - LYMP2-008 (AID 980); conditions: LYMP2-008 lymphoblastoid cell viability, qHTS; series mostly up to 92.2 µM; note: nearly all actives have a fitted effect of over 60% in size; note: potency is the fitted concentration of half-maximal effect
Outline: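 Human lymphoblastoid cells (2500/well) were plated, held 5 hr at 37 C, then exposed to compounds for 24 hr at 37 C in complete medium. Intracellular ATP was read by CellTiter-Glo luminescence; AC50 from Hill-fitted concentration-response.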

[3] = Cell Viability - LYMP2-010 (AID 981); conditions: LYMP2-010 lymphoblastoid cell viability, qHTS; series mostly up to 92.2 µM; note: nearly all actives have a fitted effect of over 55% in size; note: potency is the fitted concentration of half-maximal effect
Outline: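 Human lymphoblastoid LYMP2-010 cells (2500/well) were preincubated 5 hr at 37 C, then exposed to compounds for 24 hr at 37 C in complete medium. Intracellular ATP was measured by CellTiter-Glo luminescence after 30 min at room temperature; AC50 from Hill-fitted concentration-response.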

[4] = Cell Viability - LYMP2-014 (AID 983); conditions: LYMP2-014 lymphoblastoid cells, viability qHTS; series mostly up to 92.2 µM; note: nearly all actives have a fitted effect of over 50% in size; note: potency is the fitted concentration of half-maximal effect
Outline: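 Human lymphoblastoid cells (2500/well) were pre-incubated 5 hr at 37 C, then exposed to compounds in complete medium for 24 hr at 37 C. Intracellular ATP was read by CellTiter-Glo luminescence after 30 min at room temperature; AC50 from Hill fits.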

[5] = Cell Viability - LYMP2-016 (AID 984); conditions: LYMP2-016 lymphoblastoid cell viability, qHTS; series mostly up to 92.2 µM; note: nearly all actives have a fitted effect of over 55% in size; note: potency is the fitted concentration of half-maximal effect
Outline: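 Human lymphoblastoid LYMP2-016 cells, 2500 per well, treated with compounds for 24 h at 37 C. Viability read as intracellular ATP by CellTiter-Glo luminescence after 30 min at room temperature; AC50 from Hill fits of concentration-response.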

[6] = Cell Viability - LYMP2-020 (AID 986); conditions: series mostly up to 92.2 µM; note: nearly all actives have a fitted effect of over 55% in size; note: potency is the fitted concentration of half-maximal effect
Outline: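 Human lymphoblastoid cells, 2500/well, were pre-incubated 5 hr at 37 C, then exposed to compounds for 24 hr at 37 C in complete medium. Intracellular ATP was read by CellTiter-Glo luminescence, and AC50 was derived by Hill fitting of concentration-response data.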

[7] = Cell Viability - LYMP2-022 (AID 987); conditions: LYMP2-022 lymphoblastoid cell viability; series mostly up to 92.2 µM; note: nearly all actives have a fitted effect of over 55% in size; note: potency is the fitted concentration of half-maximal effect
Outline: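 Human lymphoblastoid cells, 2500/well, preincubated 5 hr at 37 C, then exposed to compounds over a concentration range for 24 hr at 37 C in complete medium. Viability read as intracellular ATP by CellTiter-Glo luminescence after 30 min at room temperature; AC50 from Hill fits.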

[8] = Cell Viability - LYMP2-024 (AID 988); conditions: LYMP2-024 lymphoblastoid cell viability; series mostly up to 92.2 µM; note: nearly all actives have a fitted effect of over 60% in size; note: potency is the fitted concentration of half-maximal effect
Outline: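 Human lymphoblastoid cells (2500/well) in complete medium were preincubated 5 hr at 37 C, then exposed to compounds for 24 hr at 37 C. Intracellular ATP was read by CellTiter-Glo luminescence; AC50 from Hill-equation fits of concentration-response data.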

[9] = Cell Viability - LYMP2-026 (AID 989); conditions: LYMP2-026 lymphoblastoid cell viability, qHTS; series mostly up to 92.2 µM; note: nearly all actives have a fitted effect of over 50% in size
Outline: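 Human lymphoblastoid cells (2500/well) in complete medium were preincubated 5 hr at 37 C, then exposed to compounds for 24 hr at 37 C. Cellular ATP was read by CellTiter-Glo luminescence; AC50 from Hill-equation fits of concentration-response data.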

[10] = target: Alpha-galactosidase A (Homo sapiens) (UniProt P06280); assay: Counterscreen for Glucocerebrosidase Inhibitors: qHTS Assay for Human alpha-Galactosidase at pH 4.5 (AID 992); conditions: purified enzyme, fluorogenic substrate; series mostly up to 76.9 µM
Outline: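 Enzyme at 2 nM final was combined with compound (0.7 nM to 77 uM) and 80 uM 4-methylumbelliferyl alpha-D-galactopyranoside in 50 mM citric acid, 0.005% Tween-20, pH 4.5. After 20 min at room temperature, fluorescence was read (Ex 365/Em 440 nm); AC50 came from Hill fits.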

Chain of Alpha-galactosidase A (Homo sapiens) (P06280 whole entry, looked up): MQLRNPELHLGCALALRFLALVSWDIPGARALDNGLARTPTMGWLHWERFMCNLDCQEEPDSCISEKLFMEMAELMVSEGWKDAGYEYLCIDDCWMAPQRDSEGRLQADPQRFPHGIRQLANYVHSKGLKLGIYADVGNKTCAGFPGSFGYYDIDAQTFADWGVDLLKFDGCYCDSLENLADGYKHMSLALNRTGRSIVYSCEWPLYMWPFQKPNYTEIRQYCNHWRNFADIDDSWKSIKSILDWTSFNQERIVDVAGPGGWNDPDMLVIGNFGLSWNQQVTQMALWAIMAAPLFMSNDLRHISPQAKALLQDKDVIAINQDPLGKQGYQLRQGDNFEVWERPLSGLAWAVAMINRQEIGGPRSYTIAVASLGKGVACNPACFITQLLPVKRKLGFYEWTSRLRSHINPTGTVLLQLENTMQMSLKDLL

Structure (SMILES)	Potency [1]	Potency [2]	Potency [3]	Potency [4]	Potency [5]	Potency [6]	Potency [7]	Potency [8]	outcome [9]	outcome [10]
[O-][N+](=Nc1ccccc1)c1ccccc1	inactive	inactive	inactive	inactive	inactive	inactive	inactive	inactive	inactive	
CCCCC	inactive	inactive	inactive	inactive	inactive	inactive	inactive	inactive	inactive	
C[C@H](CCC(=O)O)[C@H]1CC[C@H]2[C@@H]3[C@H](O)C[C@@H]4C[C@H](O)CC[C@]4(C)[C@H]3C[C@H](O)[C@]12C	inactive	inactive	inactive	inactive	inactive	inactive	inactive	inactive	inactive	
CC1=CC(=O)NS(=O)(=O)O1	inactive	inactive	inactive	inactive	inactive	inactive	inactive	inactive	inactive	
O=P(O)(O)O	inactive	inactive	inactive	inactive	inactive	inactive	inactive	inactive	inactive	
CC/C=C\C/C=C\C/C=C\CCCCCCCC(=O)O	39.8 µM (active)		39.8 µM (active)				50.1 µM (active)	39.8 µM (active)		
Nc1nccs1	inactive	inactive	inactive	inactive	inactive	inactive	inactive	inactive	inactive	
C[C@H](CCC(=O)O)[C@H]1CC[C@H]2[C@@H]3CC[C@@H]4C[C@H](O)CC[C@]4(C)[C@H]3C[C@H](O)[C@]12C	inactive	inactive	inactive		inactive	inactive	inactive	inactive	inactive	
OC[C@H]1O[C@@H]2O[C@H]3[C@H](O)[C@@H](O)[C@@H](O[C@H]4[C@H](O)[C@@H](O)[C@@H](O[C@H]5[C@H](O)[C@@H](O)[C@@H](O[C@H]6[C@H](O)[C@@H](O)[C@@H](O[C@H]7[C@H](O)[C@@H](O)[C@@H](O[C@H]1[C@H](O)[C@H]2O)O[C@@H]7CO)O[C@@H]6CO)O[C@@H]5CO)O[C@@H]4CO)O[C@@H]3CO	inactive	inactive	inactive	inactive	inactive	inactive	inactive	inactive	inactive	
C[C@H]1O[C@@H](O[C@H]2[C@@H](O)C[C@H](O[C@H]3[C@@H](O)C[C@H](O[C@H]4CC[C@@]5(C)[C@H](CC[C@@H]6[C@@H]5C[C@@H](O)[C@]5(C)[C@@H](C7=CC(=O)OC7)CC[C@]65O)C4)O[C@@H]3C)O[C@@H]2C)C[C@H](O)[C@@H]1O			0.251 µM (active)				0.251 µM (active)	0.158 µM (active)		
CO/N=C(/C(=O)N[C@@H]1C(=O)N2C(C(=O)O)=C(COC(N)=O)CS[C@H]12)c1ccco1	inactive	inactive	inactive	inactive	inactive	inactive	inactive	inactive	inactive	
Oc1ccc(/C=C/c2cc(O)cc(O)c2)cc1	inactive	inactive	inactive	inactive	inactive	inactive	inactive	inactive	inactive	
CC(C)O	inactive	inactive	inactive	inactive	inactive	inactive	inactive	inactive	inactive	
Oc1cccc(O)c1O		inactive		inactive	inactive	inactive			inactive	
OCc1ccccc1	inactive	inactive	inactive	inactive	inactive	inactive	inactive	inactive	inactive	
CC(C)(C)CC(C)(C)c1ccc(OCCO)cc1	inactive	inactive	inactive	inactive	inactive	inactive	inactive	inactive	inactive	
OB(O)O	inactive	inactive	inactive	inactive	inactive	inactive	inactive	inactive	inactive	
OCC(O)CO	inactive	inactive	inactive	inactive	inactive	inactive	inactive	inactive	inactive	
c1ccc2ccccc2c1	inactive	inactive	inactive	inactive	inactive	inactive	inactive	inactive	inactive	
OCl	inactive	inactive	inactive	inactive	inactive	inactive	inactive	inactive	inactive	

Structure (SMILES)	Potency [1]	Potency [2]	Potency [3]	Potency [4]	Potency [5]	Potency [6]	Potency [7]	Potency [8]	outcome [9]	outcome [10]
Cc1cc(C)c(NC(=O)C[C@H](CC(=O)O)c2cccc3ccccc23)c(C(=O)N2CCC3(CCCC3)CC2)c1										inactive
C/C=C/C=C/C(=O)O	inactive	inactive	inactive	inactive	inactive	inactive	inactive	inactive	inactive	
NC(N)=O	inactive	inactive	inactive	inactive	inactive	inactive	inactive	inactive	inactive	
O=c1n(CC2CO2)c(=O)n(CC2CO2)c(=O)n1CC1CO1 (stereo not drawn)	39.8 µM (active)		25.1 µM (active)		31.6 µM (active)	25.1 µM (active)	31.6 µM (active)	39.8 µM (active)		
CCOC(C)OCC	inactive	inactive	inactive	inactive	inactive	inactive	inactive	inactive	inactive	
Nc1ncnc2c1ncn2[C@H]1CC[C@@H](CO)O1	inactive	inactive	inactive	inactive	inactive	inactive	inactive	inactive	inactive	
Nc1ccc(N=Nc2ccccc2)c(N)n1	inactive	inactive	inactive	inactive	inactive	inactive	inactive	inactive	inactive	
CC1=CCC2CC1C2(C)C (stereo not drawn)	inactive	inactive	inactive	inactive	inactive	inactive	inactive	inactive	inactive	
Cc1ncc[nH]1	inactive	inactive	inactive	inactive	inactive	inactive	inactive	inactive	inactive	
COC(=O)c1ccccc1O	inactive	inactive	inactive	inactive	inactive	inactive	inactive	inactive	inactive	
C[C@@](Cc1ccc(O)c(O)c1)(NN)C(=O)O										inactive
NCCN	inactive	inactive	inactive	inactive	inactive	inactive	inactive	inactive	inactive	
CO	inactive	inactive	inactive	inactive	inactive	inactive	inactive	inactive	inactive	
CCCCO	inactive	inactive	inactive	inactive	inactive	inactive	inactive	inactive	inactive	
O.O.O.O.O.O.O.O=S(=O)([O-])[O-].[Co+2]		inactive			inactive					
Cc1ccc(S(=O)(=O)O)cc1C	inactive	inactive	inactive	inactive	inactive	inactive	inactive	inactive	inactive	
C=C1C(CCl)(CCl)C2(Cl)C(Cl)C(Cl)C1(Cl)C2(Cl)Cl (stereo not drawn)	39.8 µM (active)	31.6 µM (active)	39.8 µM (active)	50.1 µM (active)	50.1 µM (active)	50.1 µM (active)	39.8 µM (active)	39.8 µM (active)		
ClC(Cl)Cl	inactive	inactive	inactive	inactive	inactive	inactive	inactive	inactive	inactive	
CC[C@H]1OC(=O)[C@H](C)[C@@H](O[C@H]2C[C@@](C)(OC)[C@@H](O)[C@H](C)O2)[C@H](C)[C@@H](O[C@@H]2O[C@H](C)C[C@H](N(C)C)[C@H]2O)[C@](C)(O)C[C@@H](C)CN(C)[C@H](C)[C@@H](O)[C@]1(C)O	inactive	inactive	inactive	inactive	inactive	inactive	inactive	inactive	inactive	
